These results are taken from PubChem BioAssay (EPA / NIEHS).

Read-out in experiment [1]: Interleukin-1 alpha (IL1a), IL1A (gene 3552)
Put plainly: BSK_KF3CT_IL1a: BioMAP Diversity Plus: KF3CT Assay for Interleukin-1 alpha (IL1a) Biomarker Activity (AID 2283070). The settings on record: primary human keratinocytes with fibroblasts; actives raise or lower the signal. The method in brief:
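Readout is IL-1a level by ELISA, compared bidirectionally with DMSO as baseline. Cells: human keratinocytes co-cultured with foreskin fibroblasts, harvested 24 h post-dose.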

Read-out in experiment [2]: TIMP metallopeptidase inhibitor 2 (TIMP2), TIMP2 (gene 7077)
The experiment can be described thus: BSK_KF3CT_TIMP2: BioMAP Diversity Plus: KF3CT Assay for TIMP metallopeptidase inhibitor 2 (TIMP2) Biomarker Activity (AID 2283071). The settings on record: primary human keratinocytes with fibroblasts; actives raise or lower the signal. In short, it runs like this: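 Measurements come from ELISA detection of TIMP-2 at 24 hours in a dosed human keratinocyte and foreskin fibroblast co-culture. DMSO serves as negative control and baseline.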

Read-out in experiment [3]: Transforming growth factor beta 1 (TGFb1), TGFB1 (gene 7040)
Put plainly: BSK_KF3CT_TGFb1: BioMAP Diversity Plus: KF3CT Assay for Transforming growth factor beta 1 (TGFb1) Biomarker Activity (AID 2283072). The following applies: primary human keratinocytes with fibroblasts; actives raise or lower the signal. The method in brief: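 TGF-b1 ELISA on a 24 h dosed co-culture of human keratinocytes and foreskin fibroblasts; cytotoxicity tracked in parallel cultures by SRB staining.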

Read-out in experiment [4]: C-C motif chemokine 2 (Homo sapiens) (UniProt P13500)
The experiment can be described thus: BSK_KF3CT_MCP1: BioMAP Diversity Plus: KF3CT Assay for Monocyte Chemoattractant Protein 1 (MCP1/CCL2) Biomarker Activity (AID 2283073). The settings on record: primary human keratinocytes with fibroblasts; actives raise or lower the signal. In short, it runs like this: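 Keratinocytes and foreskin fibroblasts were co-cultured, dosed with chemical, and sampled 24 h later. MCP-1 was quantified by ELISA, and the endpoint was analyzed with bidirectional fitting using DMSO as negative control.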

Read-out in experiment [5]: Matrix Metallopeptidase 9 (MMP9), MMP9 (gene 4318)
The experiment can be described thus: BSK_KF3CT_MMP9: BioMAP Diversity Plus: KF3CT Assay for Matrix Metallopeptidase 9 (MMP9) Biomarker Activity (AID 2283074).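 For AC50: MMP9 protein level quantified by ELISA in the co-culture.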 The settings on record: primary human keratinocytes with fibroblasts; actives raise or lower the signal. The method in brief:
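Values come from bidirectional fitting relative to DMSO of MMP-9 levels, which were measured by ELISA. Measurements were taken 24 h after chemical dosing of a keratinocyte and foreskin fibroblast co-culture.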

Read-out in experiment [6]: urokinase plasminogen activator (uPA), PLAU (gene 5328)
The experiment can be described thus: BSK_KF3CT_uPA: BioMAP Diversity Plus: KF3CT Assay for urokinase plasminogen activator (uPA) Biomarker Activity (AID 2283075). The following applies: primary human keratinocytes with fibroblasts; actives raise or lower the signal. The method in brief:
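Values derive from bidirectional fitting against DMSO controls. Keratinocyte/foreskin fibroblast co-cultures received chemical; 24 h later uPA was detected by ELISA, with SRB total-protein staining in parallel wells for overt cytotoxicity.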

Read-out in experiment [7]: CD40, CD40 (gene 958)
Put plainly: BSK_LPS_CD40: BioMAP Diversity Plus: LPS Assay for CD40 Biomarker Activity (AID 2283076). The settings on record: primary human HUVEC with PBMC; actives raise or lower the signal. The method in brief: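 CD40 signal, measured by ELISA, is fitted in both directions relative to DMSO vehicle. The system is an LPS-driven human vascular primary co-culture of endothelial cells and PBMC, sampled 24 h after compound addition.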

Read-out in experiment [8]: E-selectin (Homo sapiens) (UniProt P16581)
The experiment can be described thus: BSK_LPS_Eselectin: BioMAP Diversity Plus: LPS Assay for Eselectin Biomarker Activity (AID 2283077). The settings on record: primary human HUVEC with PBMC; actives raise or lower the signal. The method in brief: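 Signal of E-selectin, detected by ELISA, served as the endpoint; cells were umbilical vein endothelium with PBMC, read 24 h after treatment. DMSO defined baseline, and both increases and decreases were fitted.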

Read-out in experiment [9]: Interleukin-8 (IL8), CXCL8 (gene 3576)
Put plainly: BSK_LPS_IL8: BioMAP Diversity Plus: LPS Assay for Interleukin-8 (IL8) Biomarker Activity (AID 2283078). The following applies: primary human HUVEC with PBMC; actives raise or lower the signal. The method in brief:
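Endothelial cells and PBMC from human donors are co-cultured, treated with chemicals and LPS, then assayed for IL-8 by ELISA after 24 h. Parallel SRB staining (0.1% SRB after 10% TCA fixation, 560 nm) flags cytotoxicity.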

A short description of experiment [10]: BSK_LPS_SRB: Viability Assessment in the BioMAP Diversity Plus: LPS Assay (AID 2283079).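 Note: total protein by sulforhodamine B absorbance as a cytotoxicity measure; measured one day after compound addition; fitted in both directions against DMSO so loss or gain of signal counts.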 The settings on record: primary human HUVEC with PBMC. The method in brief: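 Overt cytotoxicity was gauged by sulforhodamine B total-protein staining in a primary human vascular endothelial and mononuclear cell co-culture 24 h post-dosing. Activity was fitted in both directions relative to DMSO.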

Read-out in experiment [11]: Interleukin-1 alpha (IL1a), IL1A (gene 3552)
The experiment can be described thus: BSK_LPS_IL1a: BioMAP Diversity Plus: LPS Assay for Interleukin-1 alpha (IL1a) Biomarker Activity (AID 2283080). The following applies: primary human HUVEC with PBMC; actives raise or lower the signal. In short, it runs like this: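 Measured: IL-1 alpha via ELISA at 24 h in LPS-activated human umbilical vein endothelium–PBMC co-culture. Baseline: DMSO, bidirectional fitting.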

Read-out in experiment [12]: Monocyte Chemoattractant Protein-1 (MCP1), CCL2 (gene 6347)
Put plainly: BSK_LPS_MCP1: BioMAP Diversity Plus: LPS Assay for Monocyte Chemoattractant Protein-1 (MCP1) Biomarker Activity (AID 2283081).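 For AC50: secreted MCP-1 protein quantified by ELISA in culture supernatant.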 The following applies: primary human HUVEC with PBMC; actives raise or lower the signal. In short, it runs like this: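 LPS-stimulated HUVEC/PBMC co-culture; chemical, 24 h; MCP-1 by ELISA; bidirectional fit vs DMSO; cytotoxicity via SRB (0.1% stain, 10% TCA fix, 560 nm) in parallel wells.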

The nature of experiment [13]: BSK_LPS_PGE2: BioMAP Diversity Plus: LPS Assay for Prostaglandin E2 (PGE2) Biomarker Activity (AID 2283082). The settings on record: primary human HUVEC with PBMC; actives raise or lower the signal. The method in brief:
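Primary human endothelial cells and blood mononuclear cells, co-cultured with LPS, receive test chemical; PGE2 ELISA follows at 24 h, with SRB-stained parallel cultures flagging cytotoxicity.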

Read-out in experiment [14]: Macrophage colony-stimulating factor (MCSF), CSF1 (gene 1435)
The experiment can be described thus: BSK_LPS_MCSF: BioMAP Diversity Plus: LPS Assay for Macrophage colony-stimulating factor (MCSF) Biomarker Activity (AID 2283083). The following applies: primary human HUVEC with PBMC; actives raise or lower the signal. In short, it runs like this:
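Compound is added to a human vascular primary co-culture of umbilical vein endothelium and blood mononuclear cells. After 24 h, M-CSF is quantified by ELISA. Signal changes are fitted in both directions against DMSO.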

Read-out in experiment [15]: Tissue Factor, F3 (gene 2152)
Put plainly: BSK_LPS_TissueFactor: BioMAP Diversity Plus: LPS Assay for Tissue Factor Biomarker Activity (AID 2283084). The following applies: primary human HUVEC with PBMC; actives raise or lower the signal. The method in brief: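 In this co-culture system of umbilical vein endothelium with PBMC, stimulated with LPS, cell-surface CD142 is detected by ELISA at 24 h. Endpoint values derive from bidirectional fitting, DMSO serving as baseline.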

Read-out in experiment [16]: Vascular cell adhesion molecule 1 (VCAM1), VCAM1 (gene 7412)
The experiment can be described thus: BSK_LPS_VCAM1: BioMAP Diversity Plus: LPS Assay for Vascular cell adhesion molecule 1 (VCAM1) Biomarker Activity (AID 2283086). The settings on record: primary human HUVEC with PBMC; actives raise or lower the signal. The method in brief:
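Measured by ELISA: VCAM-1 in LPS-activated HUVEC/PBMC co-cultures 24 h after treatment. Values reflect bidirectional fitting with DMSO as baseline.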

Read-out in another experiment: CD38, CD38 (gene 952)
The experiment can be described thus: BSK_SAg_CD38: BioMAP Diversity Plus: SAg Assay for CD38 Biomarker Activity (AID 2283087). The settings on record: primary human HUVEC with PBMC; actives raise or lower the signal. In short, it runs like this:
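Measures CD38 on a human endothelial/PBMC co-culture driven by SEB and TSST-1, 24 h after compound exposure, using ELISA with fluorescence detection; DMSO defines baseline for bidirectional curve fitting.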

Read-out in experiment [17]: CD40, CD40 (gene 958)
Put plainly: BSK_SAg_CD40: BioMAP Diversity Plus: SAg Assay for CD40 Biomarker Activity (AID 2283088). The settings on record: primary human HUVEC with PBMC; actives raise or lower the signal. The method in brief:
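Fluorescence ELISA read-out of CD40 from umbilical vein endothelium plus peripheral blood mononuclear cells, sampled 24 h after dosing. Values come from bidirectional curve fitting with DMSO as baseline.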

Read-out in the next experiment: CD69, CD69 (gene 969)
The experiment can be described thus: BSK_SAg_CD69: BioMAP Diversity Plus: SAg Assay for CD69 Biomarker Activity (AID 2283089).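 For AC50: cell surface CD69 protein quantified by ELISA with fluorescence detection.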 The settings on record: primary human HUVEC with PBMC; actives raise or lower the signal. In short, it runs like this:
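HUVEC co-cultured with PBMC were dosed with chemical, and CD69 was measured by ELISA with fluorescence read-out 24 h later. Bidirectional curve fitting used DMSO as negative control and activity baseline.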

Read-out in experiment [18]: Tumor necrosis factor (Homo sapiens) (UniProt P01375)
The experiment can be described thus: BSK_LPS_TNFa: BioMAP Diversity Plus: LPS Assay for Tumour Necrosis Factor alpha (TNFa) Biomarker Activity (AID 2283085). The settings on record: primary human HUVEC with PBMC; actives raise or lower the signal. The method in brief: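 ELISA-based TNFa endpoint in a human endothelial–PBMC co-culture sampled 24 h post-exposure. Curves were fitted in both directions using DMSO as baseline of activity.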

Active and inactive are the calls of the source. Rule for the calls: active = hit-call score of the fitted dose curve at least 0.9, where 1 is the maximum; inactive = score below 0.9.

Sequence of E-selectin (Homo sapiens) (P16581 whole entry, looked up): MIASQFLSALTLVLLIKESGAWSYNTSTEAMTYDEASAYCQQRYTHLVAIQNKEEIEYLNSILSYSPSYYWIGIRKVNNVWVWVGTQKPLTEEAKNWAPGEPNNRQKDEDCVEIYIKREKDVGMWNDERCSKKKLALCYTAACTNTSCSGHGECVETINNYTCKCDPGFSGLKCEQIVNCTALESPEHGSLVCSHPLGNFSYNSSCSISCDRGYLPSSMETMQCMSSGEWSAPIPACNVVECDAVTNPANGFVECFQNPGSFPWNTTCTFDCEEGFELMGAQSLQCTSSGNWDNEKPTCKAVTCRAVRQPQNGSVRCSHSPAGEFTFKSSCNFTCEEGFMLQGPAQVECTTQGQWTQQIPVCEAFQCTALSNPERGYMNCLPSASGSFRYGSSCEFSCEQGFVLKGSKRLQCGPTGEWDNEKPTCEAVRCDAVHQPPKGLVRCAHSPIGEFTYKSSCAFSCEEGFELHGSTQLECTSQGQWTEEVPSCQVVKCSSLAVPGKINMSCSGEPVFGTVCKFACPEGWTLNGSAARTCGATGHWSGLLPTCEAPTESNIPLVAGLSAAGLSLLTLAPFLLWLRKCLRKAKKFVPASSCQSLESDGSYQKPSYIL
Sequence of Tumor necrosis factor (Homo sapiens) (P01375 whole entry, looked up): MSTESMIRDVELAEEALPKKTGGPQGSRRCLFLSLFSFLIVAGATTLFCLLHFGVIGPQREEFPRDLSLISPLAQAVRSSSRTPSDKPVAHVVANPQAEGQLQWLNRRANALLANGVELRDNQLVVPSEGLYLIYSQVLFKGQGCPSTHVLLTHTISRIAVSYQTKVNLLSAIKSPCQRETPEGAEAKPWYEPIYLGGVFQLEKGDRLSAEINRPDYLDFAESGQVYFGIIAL

Take `N#Cc1cc([N+](=O)[O-])ccc1N`: the outcome in experiment [1], in experiment [2], in experiment [3], in [4], in experiment [5] and in [6] was inactive. Besides, the outcome is “inactive” with CD40, CD40 (gene 958) [7]; “inactive” in [8]; “inactive” in [9]; “inactive” in experiment [10]; “inactive” in experiment [11]; “inactive” in experiment [12]. Also, the outcome in [13] is “inactive”; in [14], “inactive”; in [15], “inactive”; in [16], “inactive”; with CD38, CD38 (gene 952) it was “inactive”; with CD40, CD40 (gene 958) [17], “inactive”. In addition, the result with CD69, CD69 (gene 969) was inactive.
`O=P(Oc1ccccc1)(Oc1ccccc1)Oc1ccccc1`: the outcome in [1], in experiment [2], in experiment [3], in experiment [4], in experiment [5] and in experiment [6] was inactive. For the same molecule, the outcome in experiment [8], in experiment [11], in [13] and in [15] was inactive. For the same molecule, the half-maximal activity concentration (AC50) with CD40, CD40 (gene 958) [7] is 23.6 µM (active); in experiment [9] it was 30.6 µM (active); in experiment [10], 30.6 µM (active); in experiment [12], 30 µM (active); in experiment [14] it was 32.1 µM (active); in [16], 20 µM (active). In addition, the AC50 is 31.7 µM (active) with CD38, CD38 (gene 952); 25.9 µM (active) in the experiment with CD40, CD40 (gene 958) [17]; 31.6 µM (active) with CD69, CD69 (gene 969).
On to `O=P(OCC(Br)CBr)(OCC(Br)CBr)OCC(Br)CBr` (configuration not stated), for which the outcome was “inactive” in experiment [1]; “inactive” in experiment [2]; “inactive” in [3]; “inactive” in experiment [4]; “inactive” in experiment [6]; “inactive” in the experiment with CD40, CD40 (gene 958) [7]. Moreover, the result in experiment [8], in [9], in experiment [10], in [11], in [12] and in [13] was inactive. Besides, the outcome in experiment [15] was “inactive”; in [18], “inactive”; in experiment [16] it was “inactive”; with CD38, CD38 (gene 952), “inactive”; with CD40, CD40 (gene 958) [17], “inactive”; with CD69, CD69 (gene 969) it was “inactive”. The AC50 in experiment [5] is 21.1 µM (active).
For `CN(C)C(=O)Cl`, the result in experiment [1], in experiment [2], in [3], in [4], in experiment [5] and in experiment [6] was inactive. The outcome is “inactive” in the experiment with CD40, CD40 (gene 958) [7]; “inactive” in experiment [8]; “inactive” in [9]; “inactive” in [10]; “inactive” in experiment [11]; “inactive” in [12]. In addition, the outcome in experiment [13] was “inactive”; in [14], “inactive”; in experiment [15] it was “inactive”; in experiment [18], “inactive”; in experiment [16], “inactive”; with CD38, CD38 (gene 952), “inactive”. Further, the outcome was “inactive” in the experiment with CD40, CD40 (gene 958) [17] and “inactive” with CD69, CD69 (gene 969).

Broadly, the AC50 is the concentration at which the activity in the assay is half-maximal.
